Screens deposited in PubChem by The Scripps Research Institute Molecular Screening Center.
Compounds with a hit are over-represented: about 2.3% of the library has one in this group of screens.
bovine MsrA act = bovine MsrA enzyme activators, primary screen, biochemical, absorbance, HTS. Methionine sulfoxide reductase A (Bos taurus). purified bovine MsrA, absorbance read-out. activation, % at 10.6 µM. 0.3% of 360,000 active. AID 602163, 2012; in the data active means activation above about 7.5%
EBNA-1 inh = EBNA-1 DNA-binding inhibitors, primary screen, biochemical, fluorescence polarization. inhibition, % at 14.8 µM. 0.34% of 300,000 active. AID 1950, 2009; in the data active means inhibition above about 28%
PP1 counter = PP1-alpha phosphatase inhibitors, primary screen, counter-screen for PP5 inhibitor project, biochemical, fluorescence, OMFP substrate, single point; purified PP1alpha; inhibition, % at 6.7 µM; 0.9% of 320,000 active; AID 2235, 2010;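 active means inhibition above the mean inhibition of all tested compounds plus 3 SD, computed separately for each screening campaign, cut at about 15% in these data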
Target sequence (P62136 whole entry, looked up): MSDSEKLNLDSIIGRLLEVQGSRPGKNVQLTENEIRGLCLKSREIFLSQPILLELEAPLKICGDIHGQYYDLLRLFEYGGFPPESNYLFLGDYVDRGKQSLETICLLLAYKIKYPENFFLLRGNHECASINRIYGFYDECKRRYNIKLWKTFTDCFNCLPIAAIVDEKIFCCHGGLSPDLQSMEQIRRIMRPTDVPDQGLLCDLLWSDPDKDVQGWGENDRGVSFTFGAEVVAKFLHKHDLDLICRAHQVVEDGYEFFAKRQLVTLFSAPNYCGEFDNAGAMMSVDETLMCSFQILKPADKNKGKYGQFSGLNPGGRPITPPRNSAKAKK
ZTA counter = blocks Epstein-Barr virus ZTA, an EBNA-1 counter-screen. 0.15% of 320,000 active. AID 2234. ZTA-DNA binding, fluorescence polarization. inhibition, % at 11 µM. P03206; in the data active means inhibition above about 33%
Target sequence (P03206 whole entry, looked up): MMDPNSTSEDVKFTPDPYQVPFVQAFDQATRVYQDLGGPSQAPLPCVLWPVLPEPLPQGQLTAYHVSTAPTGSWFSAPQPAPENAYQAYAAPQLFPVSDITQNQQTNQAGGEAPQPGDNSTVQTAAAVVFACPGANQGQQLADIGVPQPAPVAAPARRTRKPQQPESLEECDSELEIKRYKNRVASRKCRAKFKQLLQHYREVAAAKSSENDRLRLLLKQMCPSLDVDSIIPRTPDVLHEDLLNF
PP5 inh = PP5 phosphatase inhibitors, primary screen, biochemical, fluorescence | Serine/threonine-protein phosphatase 5 (Homo sapiens), P53041 | purified PP5c, OMFP substrate fluorescence | inhibition, % at 6.7 µM | 0.18% of 320,000 active;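 active means inhibition above the campaign's mean inhibition across all tested compounds plus 3 SD, cut at about 9.5% in these data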
MsrA inh = bovine MsrA enzyme inhibitors, primary screen, biochemical, absorbance, HTS; Methionine sulfoxide reductase A (Bos taurus); purified bovine MsrA, absorbance read-out; inhibition, % at 15.5 µM; 0.75% of 360,000 active; AID 651718, 2012; in the data active means inhibition above about 4.5%
A number is an active result; . = inactive; / = no result given.

SMILES	bovine MsrA act	EBNA-1 inh	PP1 counter	ZTA counter	PP5 inh	MsrA inh
CCN(CC)C(=O)Cn1nc(-c2ccncc2)nc1SCC(=O)Nc1ccc(OC)cc1	.	.	.	.	.	.
Cc1ccc(CN2C(=O)C3CCCN3c3ccc(S(=O)(=O)N4CCOCC4)cc32)cc1 (stereo unspecified)	/	.	23.6	.	.	/
Clc1ccc(CO/N=C2\CCCc3nonc32)cc1	.	.	.	.	.	.
COC(=O)c1sc(N2C(=O)C(O)=C(C(=O)c3ccc(C)o3)C2c2ccc(OC)c(OC)c2)nc1C (stereo unspecified)	.	/	/	/	/	.
Cc1[nH]n(-c2ccccc2)c(=O)c1C=Nc1cccc2cccnc12	.	.	16	.	.	.
O=C1CCCN1CC(O)CS(=O)(=O)Cc1ccccc1Cl (stereo unspecified)	.	.	.	.	.	.
CC(=O)Nc1nc2c(s1)C(=O)NCCC2	.	.	.	.	.	.
N#C/C(=C\c1cn(CCOc2ccccc2)c2ccccc12)C(=O)NCc1cccs1	.	37.0	.	.	.	.
O=C(O)CCn1cc(C2CC(c3ccccc3)=NN2c2ccccc2)c(-c2ccccc2)n1 (stereo unspecified)	.	.	15	.	.	.
CCN(CCCNC(=O)C1CCC(=O)N1Cc1ccc(F)cc1)c1cccc(C)c1 (stereo unspecified)	10.6	.	.	.	.	.
Nc1nnc(CC(=O)N/N=C/c2ccc(-c3ccc(F)cc3)o2)s1	.	.	.	.	.	6.1
CCOC(=O)C1=CCC(c2ccc(Cl)cc2)N(S(=O)(=O)c2ccc(C)cc2)C1 (stereo unspecified)	.	/	/	/	/	.
CCn1c(CSc2nc3ccccc3[nH]2)nc2cc(C(=O)O)ccc21	.	.	.	.	.	.
Cc1cc(C(=O)CSc2nc3ccccc3n2CCC#N)c(C)n1Cc1cccs1	.	34	.	.	.	.
COc1cccc2cc(C(=O)C3=C(O)C(=O)N(c4cc(C)on4)C3c3cccs3)oc12 (stereo unspecified)	.	.	23	.	.	.
COC(=O)c1ccc(C2C(C(=O)c3cc4ccccc4o3)=C(O)C(=O)N2CCCN(C)C)cc1 (stereo unspecified)	.	.	.	.	.	.
COc1ccc(Cl)cc1NC(=O)c1[nH]c(C)c(C(C)=O)c1C	.	.	17.0	.	.	.
Cc1ccc(C)c(/C(O)=C2\C(=O)C(=O)N(Cc3cccnc3)C2c2cccnc2)c1 (stereo unspecified)	.	.	.	.	.	4.8
Oc1cccc(/C=N/n2c(C3CCCCC3)n[nH]c2=S)c1	.	.	.	.	.	.
CCN(CC)c1ccc(CNCc2cccs2)cc1	.	.	17	.	.	.
COc1ccc(C(=O)Nc2nc3ccccc3s2)c(OC)c1	.	.	.	.	.	.
O=C(CSc1ncnc2ccccc12)Nc1cc(S(=O)(=O)N2CCCCC2)ccc1Cl	.	.	15.6	.	.	.
CC(=O)NC1CCCCN(C)C1=O (stereo unspecified)	/	/	/	/	/	.
Oc1ccc(CN2CCc3ccccc3C2)c2cccnc12	.	.	15	.	.	.
COc1ccc(N2C[C@@]3(O)CC[C@@H](O)[C@@H](OC)[C@@H]3[C@@](C)(O)[C@@H]2CC=C(C)C)cc1	/	/	/	/	/	.
SMILES	bovine MsrA act	EBNA-1 inh	PP1 counter	ZTA counter	PP5 inh	MsrA inh
COc1cccc(N2CC(O)=C(c3nc4ccccc4s3)C2=N)c1	.	.	.	.	.	.
COc1ccc(CCn2c(O)cc3nn(-c4nc5ccccc5s4)c(=O)c-3c2C)cc1	.	.	17	.	.	.
O=C(COC(=O)c1ccc([N+](=O)[O-])cc1)Nc1ccccc1C(=O)NC1CC1	.	/	/	/	/	.
COc1ccc2[nH]c(O)c(N=NC(=O)c3ccc(NS(=O)(=O)c4cccs4)cc3)c2c1	.	/	17	.	.	.
CC(C)c1ccc(NC2CCCN(C(=O)c3cnsn3)C2)cc1 (stereo unspecified)	.	.	.	.	.	.
COC(=O)c1nn2c(C(F)(F)F)cc(-c3ccc(Br)o3)nc2c1Br	.	.	.	.	.	.
CCC(Sc1nc2ccsc2c(=O)n1Cc1ccc(C(=O)O)cc1)C(=O)Nc1ccc(C)c(Cl)c1 (stereo unspecified)	.	.	17	.	.	.
O=C(N/N=C/c1ccc([N+](=O)[O-])s1)c1ccccc1	.	.	.	.	.	.
O=c1c2ccccc2sc2ccccc12	.	/	/	/	/	.
COc1ccc(-c2nc(=S)[nH][nH]2)cc1	.	.	.	.	.	.
CCC(CC)Nc1ccc(C(CC(N)=O)NC(=O)Cc2cccc3ccccc23)cc1[N+](=O)[O-] (stereo unspecified)	.	.	17	.	.	.
CC1(CC(=O)N/N=C/c2ccc(-c3ccc(C(=O)O)cc3)o2)OCCO1	.	.	.	.	.	9.0
CN(C)c1ccc(C(=O)OCC(=O)Nc2ccc(S(N)(=O)=O)cc2)cc1	.	34	.	44	.	.
O=C(N/N=C/c1ccc2cccc(OCc3ccccc3)c2n1)c1ccc(Br)cc1	.	.	17	.	.	.
Cc1csc(NC(=O)CSc2nnc(-c3ccoc3C)n2Cc2ccco2)n1	.	.	.	.	.	.
Cc1ccc(C)n1-c1ccc(C(=O)/C=C/N(C)C)cc1	.	.	16.0	.	.	.
CC(=O)c1cn(CC(=O)Nc2ccccc2C(F)(F)F)c2ccccc12	.	.	.	.	.	.
O=C(O)CSc1cc(C(=O)c2cc(F)ccc2O)cn2c(=O)c3c(-c4ccccc4)csc3nc12	.	.	17	.	.	.
Cc1cccc(C)c1NC(=O)CNC(=O)c1cncc(Br)c1	.	.	.	.	.	.
CN(C[C@H](Cc1ccccc1)N(C[C@H](Cc1cccc2ccccc12)N(CCc1ccccc1)N=O)N=O)N=O	.	.	16	.	.	.
NC(=O)CC(NC(=O)Cc1ccc(Br)cc1)c1ccc(NCc2ccc(F)c(F)c2)c([N+](=O)[O-])c1 (stereo unspecified)	.	.	17	.	.	.
CCOC(=O)C1(CCOc2ccccc2)CCN(CC(O)CO)CC1 (stereo unspecified)	.	.	.	.	.	.
CSc1nc(N2CCOCC2)c2c(c1C#N)CC(C)(C)OC2	.	.	.	.	.	.
CC(C)CN=c1cc(-c2ccccc2)oc2ccc(Cl)cc12	.	.	17	.	.	.
CC(=O)c1ccc(CC2SC(N)=NC2=O)cc1 (stereo unspecified)	.	.	16	.	.	.
